In all, about 16,000 compounds went through this assay and about 5,100 (32%) were called active. Another 25% or so got no clear call; they are omitted. This is one part of the list. A number with no mark means an inactive call. Calls follow the shape of the dose curve; as a rule, active = well fitted curve in the direction sought with a large enough effect; inconclusive = small, poorly fitted or top-dose-only effect, or effect the other way; inactive = no such curve, though single readings can be large or run the other way.
Each compound was assayed against Cytochrome P450 3A4 (Homo sapiens) (UniProt P08684) (assay: Cytochrome panel assay with activity outcomes). Conditions: recombinant CYP, pro-luciferin dealkylation, luminescence, p450-cyp3a4; series mostly up to 57.1 µM.
Chain of Cytochrome P450 3A4 (Homo sapiens) (P08684 whole entry, looked up): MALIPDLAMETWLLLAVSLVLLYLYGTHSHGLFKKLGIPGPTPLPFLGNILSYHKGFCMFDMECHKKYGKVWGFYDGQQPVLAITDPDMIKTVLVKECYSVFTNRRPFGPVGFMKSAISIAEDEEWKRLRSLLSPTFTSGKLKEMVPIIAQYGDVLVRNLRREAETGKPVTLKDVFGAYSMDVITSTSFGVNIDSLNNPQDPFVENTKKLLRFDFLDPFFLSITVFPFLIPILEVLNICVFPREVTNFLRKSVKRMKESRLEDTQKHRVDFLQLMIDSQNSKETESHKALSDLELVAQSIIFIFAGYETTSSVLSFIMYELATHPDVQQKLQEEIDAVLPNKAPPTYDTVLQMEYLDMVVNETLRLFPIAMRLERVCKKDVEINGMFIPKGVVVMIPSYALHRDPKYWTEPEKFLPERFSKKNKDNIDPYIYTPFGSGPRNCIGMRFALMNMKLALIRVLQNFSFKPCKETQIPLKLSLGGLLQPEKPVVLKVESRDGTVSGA
Experimental: The P450 gene superfamily is involved in the metabolism and clearance of xenobiotics. This assay used various human CYP P450 isozymes to measure the dealkylation of various pro-luciferin substrates to luciferin. The luciferin is then measured by luminescence after the addition of a luciferase detection reagent. Pro-luciferin substrate concentration in the assay was equal to its KM for its CYP P450 isozyme. Inhibitors and some substrates limit the production of luciferin, and decrease measured luminescence.
NCGC Assay Protocol Summary:
1, Reagent, 2 uL, Isozyme and Pro-Luciferin
2, Library compounds, 23 nl, 40 uM to 0.24 nM dilution series
3, Controls, 23 nl, Isozyme specific inhibitor
4, Reagent, 2 uL, NADPH regeneration solution
5, Incubation time, 60 min, Isozyme specific temperature
6, Reagent, 4ul, Detection reagent
7, Incubation time, 20 min, Isozyme specific temperature
8, Detection, 1 sec, ViewLux luminescent read
The luciferase-based P450-GloTM Screening Systems were obtained from Promega (Madison, WI) for CYP 1A2 (V9770), CYP 2C9 (V9790), CYP2 C19 (V9880), CYP 2D6 (V9890), and CYP 3A4 Luciferin-PPXE (V9910) and were adapted for 1,536-well microplates and an automated protocol. The control compounds furafylline for 1A2 (F124), sulfaphenazole for CYP 2C9 (S0758), ketoconazole for CYP 2C19 (K1003), quinidine for 2D6 (Q3625), and ketoconazole for 3A4 (K1003) were purchased from Sigma Aldrich (St. Louis, MO). Recombinant P450 enzymes were obtained from baculovirus constructs expressed in insect cells (BD/Gentest).
Medium-binding white solid Kalypsys plates used. Mixtures kept on ice. 1A2: 10 nM 1A2, 100 uM Luc-ME, 100 mM KPO4; 2C9: 10 nM 2C9, 100 uM Luc-H, 25 mM KPO4; 2C19: 5 nM 2C19, 10 uM Luc-H EGE, 50 mM KPO4; 2D6: 5 nM 2D6, 30 uM Luc-ME EGE, 100 mM KPO4; 3A4: 10 nM, 25 uM Luc-PPXE. All amounts are reflected in their final concentration, working concentration is 2x.
NADPH regeneration solution: 1.3 mM NADP+, 3.3 mM glucose-6-phosphate, 3.3 mM MgCl2, 0.4 U/mL glucose-6-phosphate dehydrogenase for all isozymes, 200 mM KPO4 for 3A4. Mixture prepared at RT but kept on ice during automated run.
RT incubation in auxilliary plate hotel for 1A2, 2D6, and 3A4; 37C for 2C9 and 2C19.
Keywords: P450, CYP1A2, CYP2C19, CYP2C9, CYP2D6, CYP3A4, Luciferase, MLSMR, MLSCN, NIH Roadmap, qHTS, NCGC
`C=CCSc1nc(NC)c2sccc2n1` was tested, and the AC50 was 25.1 µM (active).
With `CCCC[C@@H]1C[C@H]1C(NC(=O)c1cccs1)c1ccc(C(F)(F)F)cc1` (some centres undefined) the AC50 was 3.16 µM (active).
Compound `Cc1cc(Cl)ccc1OCC(=O)Nc1nc(N)nc(N)n1` has an activity, negative = inhibition of -4.83% [at 11.4 µM].
In the case of `CC1CCc2c(C(=O)Nc3nccs3)csc2C1` (centres undefined), the activity, negative = inhibition is reported as -19.8% [at 11.4 µM].
For `O=C(O)c1cc2ccccc2c(Cc2cc3ccccc3c(C(=O)O)c2O)c1O` (tested in a mixture with another compound), the AC50 was “inactive”.
`Oc1cc(CN2COc3ccccc32)c(O)cc1CNC1CCCCC1` was tested, and the activity, negative = inhibition was -5.1% [at 11.4 µM].
`CN(C)C(=O)c1ccc(-c2nccc(N(C)Cc3ccco3)n2)cc1` was tested, and the AC50 was “inactive”.
In the case of `CCC/C=C(\CCC)C(NC(=O)Oc1ccc(F)cc1)c1ccc(C(=O)OC)cc1` (centres undefined), the AC50 is reported as “inactive”.
`Cc1cccc(CN(C)CCc2ccccn2)c1` was tested, and the AC50 was “inactive”.
`CC(=O)OC[C@@H]1O[C@@H](O/N=C2/C[C@@H](O)[C@@H](O)[C@@H]3[C@@H]4C(=O)N(C(C)(C)C)C(=O)[C@H]4CC[C@H]23)[C@H](OC(C)=O)[C@H](OC(C)=O)[C@@H]1OC(C)=O` showed an activity, negative = inhibition of -17.4% [at 11.4 µM].
In the case of `COc1ccc(O[C@H]2C=C[C@@H](c3ccccc3)O[C@H]2COC(=O)CC/C(C)=N/OCC[C@@H]2C=C[C@H](OC(C)=O)[C@H](COC(C)=O)O2)cc1`, the AC50 is reported as 3.98 µM (active).
With `CCN(C(=O)CSc1nc2cc(C(=O)OC)ccc2c(=O)n1Cc1ccco1)c1cccc(C)c1` the AC50 was “inactive”.
`CC[C@@H](C)[C@H]1O[C@]2(CC[C@@H]1C)C[C@@H]1C[C@H](C/C=C(/C)[C@H](O[C@@H]3C[C@H](OC)[C@H](O[C@@H]4C[C@H](OC)[C@@H](O)[C@H](C)O4)[C@H](C)O3)[C@@H](C)/C=C\C=C3CO[C@@H]4[C@H](O)C(C)=C[C@@H](C(=O)O1)[C@]34O)O2` (tested in a mixture with another compound) was tested, and the AC50 was “inactive”.
For `CCC(=O)n1nc(-c2ccc(OC)cc2)nc1N`, the AC50 was “inactive”.
`O=C(O)c1ccc(Sc2nnnn2-c2ccccc2)c([N+](=O)[O-])c1` was tested, and the activity, negative = inhibition was -2.88% [at 11.4 µM].
With `O=C(CSc1nnc(SCc2cccc3ccccc23)s1)c1ccc2c(c1)OCO2` the AC50 was 2.82 µM (active).
For `CN1CCN(C(c2ccccc2)c2ccccc2)CC1`, the AC50 was “inactive”.
`O=C(O)c1ccccc1C(=O)NCc1ccc(F)cc1` was tested, and the AC50 was “inactive”.
Compound `O=C(O)c1ccc(Nc2ccnc3cc(Cl)ccc23)cc1O` has an activity, negative = inhibition of -7.77% [at 11.4 µM].
For `O=c1c2ccccc2nc(-c2ccc(Br)cc2)n1Cc1ccccc1`, the AC50 was “inactive”.
`CCOC(OCC)P(=O)(O)CCCNCc1ccc(Cl)c(Cl)c1` was tested, and the AC50 was “inactive”.
In the case of `CN(C)C(=O)c1ccc(-c2cc(NCc3ccccc3)ncn2)cc1`, the AC50 is reported as “inactive”.
For `C[C@@H](C(=O)NCc1ccc(S(C)(=O)=O)cc1)[C@@H]1C[C@@]1(C)[C@@H](NC(=O)OCc1ccccc1)c1ccccc1`, the AC50 was 1 µM (active).
With `COc1cc(O)oc1C=Nc1ccc(Cl)cc1` the AC50 was 15.8 µM (active).
For `O=c1[nH]c(=O)n([C@@H]2C[C@H](O)[C@H](CO)O2)cc1C(F)(F)F`, the activity, negative = inhibition was -12.5% [at 25.6 µM].
With `COc1ccc(Oc2ncc3nc(-c4cc(F)cc(F)c4)c(=O)n(C)c3n2)cc1` the AC50 was 5.01 µM (active).
In the case of `O=C(/C=C/c1ccc(Cl)cc1)NCCN1CCOCC1`, the AC50 is reported as “inactive”.
For `NS(=O)(=O)c1cc2c(cc1Cl)N[C@@H](C(Cl)Cl)NS2(=O)=O`, the AC50 was “inactive”.
`Cc1ccc(Oc2cc(N3CCOCC3)nc(-c3ccccc3)n2)cc1` was tested, and the AC50 was 14.1 µM (active).
`CN(Cc1ccco1)c1cc(-c2ccc3c(c2)OCO3)ncn1` was tested, and the AC50 was 3.98 µM (active).
For `COc1ccc(NC(=O)CCOc2ccccc2)cc1`, the AC50 was 15.8 µM (active).
With `COc1cccc(-c2cc(NCc3cccs3)ncn2)c1` the AC50 was 7.94 µM (active).
For `C[C@@H](C(=O)NCCF)[C@H]1C[C@]1(C)[C@H](NC(=O)OCc1ccccc1)c1ccccc1`, the AC50 was 3.98 µM (active).
`CN(C)C(=O)c1ccc(-c2cncnc2NCCN2CCOCC2)cc1` was tested, and the AC50 was 15.8 µM (active).
For `CCn1c(SCC(=O)OC)nnc1C1CCCCC1`, the AC50 was “inactive”.
In the case of `COc1cccc(-c2cc(=O)c3ccccc3o2)c1N`, the AC50 is reported as 7.94 µM (active).
With `CCOC(=O)C1CCCN(C(=O)CCCOc2cc(=O)n(C)c3ccccc23)C1` (centres undefined) the AC50 was 3.98 µM (active).
Compound `CC(C)=CCC/C(C)=C/CO/N=C1/[C@H]2O[C@@H]2[C@@H](O)[C@H]2[C@H]1CCn1c(=O)n(-c3ccccc3)c(=O)n12` has an activity, negative = inhibition of -17.8% [at 11.4 µM].
`O=C(CCNC(=O)Cn1cnc2ccccc2c1=O)NCC1COc2ccccc2O1` (centres undefined) was tested, and the activity, negative = inhibition was 5.27% [at 2.29 µM].
In the case of `O=C(NNS(=O)(=O)c1ccc(Cl)cc1)NC1CCCCC1`, the AC50 is reported as “inactive”.
With `FC(F)(F)c1ccccc1-c1nc(NCc2cccs2)c2ccccc2n1` the AC50 was 3.98 µM (active).
In the case of `CC(CCc1ccccc1)NS(=O)(=O)c1ccccc1` (centres undefined), the AC50 is reported as “inactive”.
`Cc1cccc(N2CCN(CC(=O)Nc3ccc(-n4cnnn4)cc3)CC2)c1C` was tested, and the AC50 was “inactive”.
With `COC(=O)CSc1cc(C(F)(F)F)nc(-c2ccccn2)n1` the AC50 was “inactive”.
In the case of `CCn1c(SCC(=O)Nc2sc3c(c2C#N)CCC(C(C)(C)C)C3)nnc1-c1ccco1` (centres undefined), the AC50 is reported as “inactive”.
For `CC1(C)Cc2c(C#N)c(SCc3ccccc3)nc(N3CCOCC3)c2CO1`, the AC50 was 25.1 µM (active).
For `Cc1ccc(C(=O)Nc2c(C#N)c(C)c(C)n2Cc2ccccc2)cc1`, the AC50 was 10 µM (active).
For `CCn1c(COc2ccccc2)nnc1SCC(=O)c1cccc([N+](=O)[O-])c1`, the AC50 was 12.6 µM (active).
`COc1c(NC(C)=O)c2ccccc2c2ccccc12` showed an activity, negative = inhibition of -28.7% [at 11.4 µM].
`CCN1C(=O)/C(=C2\SC(N3CCCCC3)=NC2=O)c2ccccc21` was tested, and the AC50 was 14.1 µM (active).
`O=C1c2ccccc2C(=O)N1CC1CCCO1` (centres undefined) was tested, and the AC50 was “inactive”.
With `O=C(O)COC(=O)Cc1ccccc1Nc1c(Cl)cccc1Cl` the AC50 was “inactive”.
With `Cc1ccc(CSc2nnc3c(n2)OC2(Nc4ccccc4-3)C(=O)Nc3ccc(F)cc32)cc1` (centres undefined) the activity, negative = inhibition was -12.4% [at 2.29 µM].
`N[C@H](C(=O)O)[C@@H]1[C@@H](C(=O)O)C1(F)F` was tested, and the AC50 was “inactive”.
In the case of `Nc1nc2c(ncn2COCCO)c(=O)[nH]1`, the AC50 is reported as “inactive”.
With `CC(/C=C/c1ccccc1)=N/NC(=O)CNC(=O)c1ccc2c(c1)OCO2` the AC50 was 6.31 µM (active).
With `CCC(=O)c1ccc(OCC(O)CN(CCc2ccccc2)Cc2ccccc2)cc1` (centres undefined) the AC50 was “inactive”.
For `COc1ccc(C2C(C(=O)N3CCN(C)CC3)c3ccccc3C(=O)N2C2CCCCC2)cc1` (centres undefined), the AC50 was 5.01 µM (active).
With `O=C1CC[C@H](N2C(=O)c3ccccc3C2=O)C(=O)N1` the AC50 was “inactive”.
For `N#CCCn1c(=O)cnc2cnc(N3CCOCC3)nc21`, the AC50 was “inactive”.
For `COc1ccc(CCNC(=O)c2nnn(CC(=O)Nc3ccccc3C)c2N)cc1OC`, the AC50 was 12.6 µM (active).
`CCN1CCN(Cc2ccc(NC(=O)Nc3cccs3)cc2)CC1` was tested, and the AC50 was “inactive”.
`COCCn1c(=O)c(C)nc2cnc(Oc3ccc(OC)cc3)nc21` was tested, and the AC50 was 15.8 µM (active).
For `Cc1ccc(NC(=O)/C(=C\c2ccc([N+](=O)[O-])cc2)NC(=O)c2ccccc2)cc1`, the AC50 was 1.12 µM (active).
% is scaled to controls: 0 for no effect and ±100 for the full control effect.
